# Measurements as given in PubChem BioAssay (NCATS).
# For part of these data: Results with a measured potency or affinity are listed apart. Active and inactive are the calls of the source. No rule for the calls is given here.
# Settings: Ebola virus entry assay, blue channel fluorescence
row,Structure (SMILES),outcome
1,CCc1nc(N)nc(N)c1-c1ccc(Cl)cc1,inactive
2,C=C[C@H]1CN2CC[C@H]1C[C@@H]2[C@@H](O)c1ccnc2ccc(OC)cc12,inactive
3,CC(COc1ccccc1)N(CCCl)Cc1ccccc1 (configuration not stated),inactive
4,Cc1nccn1CC1CCc2c(c3ccccc3n2C)C1=O (configuration not stated),inactive
5,Cc1ccc(C)c(OCCCC(C)(C)C(=O)O)c1,inactive
6,CCCN1C[C@H](CSC)C[C@@H]2c3cccc4[nH]cc(c34)C[C@H]21,inactive
7,O=C1[C@H](CC[C@H](O)c2ccc(F)cc2)[C@@H](c2ccc(O)cc2)N1c1ccc(F)cc1,inactive
8,COc1c(C)c2c(c(O)c1C/C=C(\C)CCC(=O)O)C(=O)OC2,inactive
9,CC1(C)S[C@@H]2[C@H](NC(=O)Cc3ccccc3)C(=O)N2[C@H]1C(=O)O (tested in a mixture with another compound),inactive
10,COc1cc2nc(N3CCN(C(=O)C4CCCO4)CC3)nc(N)c2cc1OC (configuration not stated),inactive
11,C=C(c1ccc(C(=O)O)cc1)c1cc2c(cc1C)C(C)(C)CCC2(C)C,inactive
12,C[C@](N)(Cc1ccc(O)c(O)c1)C(=O)O,inactive
13,CCn1cc(C(=O)O)c(=O)c2cc(F)c(N3CCNCC3)cc21,inactive
14,Nc1ccc(O)c(C(=O)O)c1,inactive
15,CN(C/C=C/C#CC(C)(C)C)Cc1cccc2ccccc12,inactive
16,C[C@H]1O[C@H](O[C@H]2[C@H](O)[C@@H](O)[C@@H](O[C@H]3[C@H](O)[C@@H](O)[C@H](O)O[C@@H]3CO)O[C@@H]2CO)[C@H](O)[C@@H](O)[C@@H]1N[C@H]1C=C(CO)[C@@H](O)[C@H](O)[C@H]1O,inactive
17,NC1[C@H]2CN(c3nc4c(cc3F)c(=O)c(C(=O)O)cn4-c3ccc(F)cc3F)C[C@@H]12 (some centres not stated),inactive

# Settings: Ebola virus entry assay, reporter ratio channel; AC50: Channel type: primary unless noted; outcome: Channel type: primary unless noted
Structure (SMILES),AC50,outcome
CCc1nc(N)nc(N)c1-c1ccc(Cl)cc1,39.8 µM (active),–
Clc1ccc(C(c2ccccc2Cl)C(Cl)Cl)cc1 (configuration not stated),22.4 µM (active),–
Nc1cccc2c1CN(C1CCC(=O)NC1=O)C2=O (configuration not stated),–,inactive
C=C[C@H]1CN2CC[C@H]1C[C@@H]2[C@@H](O)c1ccnc2ccc(OC)cc12,35.5 µM (active),–
Nc1nc(N)c2nc(-c3ccccc3)c(N)nc2n1,–,inactive
CC[C@H](C)C(=O)O[C@H]1C[C@@H](C)C=C2C=C[C@H](C)[C@H](CC[C@@H]3C[C@@H](O)CC(=O)O3)[C@H]21,–,inactive
CC(COc1ccccc1)N(CCCl)Cc1ccccc1 (configuration not stated),17.8 µM (active),–
Cc1nccn1CC1CCc2c(c3ccccc3n2C)C1=O (configuration not stated),22.4 µM (active),–
CNC1(C)C2CCC(C2)C1(C)C (configuration not stated),35.5 µM (active),–
NNc1nncc2ccccc12,–,inactive
CNC(=O)c1cc(Oc2ccc(NC(=O)Nc3ccc(Cl)c(C(F)(F)F)c3)cc2)ccn1,35.5 µM (active),–
Cc1ccc(C)c(OCCCC(C)(C)C(=O)O)c1,–,inactive
CCC(C)(C)C(=O)O[C@H]1C[C@@H](C)C=C2C=C[C@H](C)[C@H](CC[C@@H]3C[C@@H](O)CC(=O)O3)[C@H]21,7.08 µM (active),–
Cc1ccc(S(=O)(=O)NC(=O)NN2CC3CCCC3C2)cc1 (configuration not stated),–,inactive
CCCN1C[C@H](CSC)C[C@@H]2c3cccc4[nH]cc(c34)C[C@H]21,7.94 µM (active),–
CN1CCC[C@@H]1Cc1c[nH]c2ccc(CCS(=O)(=O)c3ccccc3)cc12,25.1 µM (active),–
O=C1[C@H](CC[C@H](O)c2ccc(F)cc2)[C@@H](c2ccc(O)cc2)N1c1ccc(F)cc1,28.2 µM (active),–
COc1c(C)c2c(c(O)c1C/C=C(\C)CCC(=O)O)C(=O)OC2,–,inactive
C=C(CC)C(=O)c1ccc(OCC(=O)O)c(Cl)c1Cl,15.8 µM (active),–
CN(C)CC[C@@H](c1ccc(Br)cc1)c1ccccn1,39.8 µM (active),–

Structure (SMILES),AC50,outcome
CCOC(=O)C1(c2ccccc2)CCN(CCC(C#N)(c2ccccc2)c2ccccc2)CC1,10 µM (active),–
Oc1ccc(C2CNCCc3c2cc(O)c(O)c3Cl)cc1 (configuration not stated),–,inactive
CC1(C)S[C@@H]2[C@H](NC(=O)Cc3ccccc3)C(=O)N2[C@H]1C(=O)O (tested in a mixture with another compound),–,inactive
COc1cc2nc(N3CCN(C(=O)C4CCCO4)CC3)nc(N)c2cc1OC (configuration not stated),28.2 µM (active),–
CC(=O)[C@]1(O)Cc2c(O)c3c(c(O)c2[C@@H](O[C@H]2C[C@H](N)[C@H](O)[C@H](C)O2)C1)C(=O)c1ccccc1C3=O,12.6 µM (active),–
C#C[C@]1(O)CC[C@H]2[C@@H]3CCC4=Cc5oncc5C[C@]4(C)[C@H]3CC[C@@]21C,6.31 µM (active),–
C=C(c1ccc(C(=O)O)cc1)c1cc2c(cc1C)C(C)(C)CCC2(C)C,–,inactive
C[C@](N)(Cc1ccc(O)c(O)c1)C(=O)O,22.4 µM (active),–
C#Cc1cccc(Nc2ncnc3cc(OCCOC)c(OCCOC)cc23)c1,–,inactive
CCn1cc(C(=O)O)c(=O)c2cc(F)c(N3CCNCC3)cc21,–,inactive
CCC1=C[C@@H]2CN(C1)Cc1c([nH]c3ccccc13)[C@@](C(=O)OC)(c1cc3c(cc1OC)N(C)[C@H]1[C@@](O)(C(=O)OC)[C@H](OC(C)=O)[C@]4(CC)C=CCN5CC[C@]31[C@@H]54)C2,–,inactive [Channel type: confirmation]
Nc1ccc(O)c(C(=O)O)c1,31.6 µM (active),–
CN(C/C=C/C#CC(C)(C)C)Cc1cccc2ccccc12,35.5 µM (active),–
O=C1Nc2ccc(Cl)cc2[C@@](C#CC2CC2)(C(F)(F)F)O1,22.4 µM (active),–
COc1c(C)c2c(c(O)c1C/C=C(\C)CCC(=O)OCCN1CCOCC1)C(=O)OC2,–,inactive
Cc1cn([C@H]2C[C@H](N=[N+]=[N-])[C@@H](CO)O2)c(=O)[nH]c1=O,–,inactive
C[C@H]1O[C@H](O[C@H]2[C@H](O)[C@@H](O)[C@@H](O[C@H]3[C@H](O)[C@@H](O)[C@H](O)O[C@@H]3CO)O[C@@H]2CO)[C@H](O)[C@@H](O)[C@@H]1N[C@H]1C=C(CO)[C@@H](O)[C@H](O)[C@H]1O,–,inactive
NC1[C@H]2CN(c3nc4c(cc3F)c(=O)c(C(=O)O)cn4-c3ccc(F)cc3F)C[C@@H]12 (some centres not stated),–,inactive
CCC(C)n1ncn(-c2ccc(N3CCN(c4ccc(OC[C@H]5CO[C@](Cn6cncn6)(c6ccc(Cl)cc6Cl)O5)cc4)CC3)cc2)c1=O (some centres not stated),–,inactive
CCOC(=O)C1=C(C)NC(C)=C(C(=O)OC)C1c1cccc(Cl)c1Cl (configuration not stated),–,inactive
